Results as given in PubChem BioAssay (NCI).
Compounds without any hit were thinned out: in the full panel of roughly 83,000, 20% have a hit.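 Single-concentration screen, 48 h exposure, 96-well plates. Endpoint: percent growth. Below 10 = active.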 The source made the active and inactive calls.

System: SK-MEL-5 melanoma
Assay: NCI-60 one-dose screen, 48 h (100 = growth as untreated, 0 = no growth, -100 = all killed)
Conditions: 10 µM unless noted
Method: Growth inhibition of the SK-MEL-5 human tumor cell line is measured as a screen for anti-cancer activity. Cells are grown in 96 well plates and exposed to the test compound for 48 hours. Compounds are tested at a single concentration, which is 10^-5 M for most compounds. The reported endpoint is percent growth (GI% or GIPRCNT), where numbers from 0 - 100% represent growth inhibition, and numbers from -100% - 0 represent cell death. For example, a value of 40 represents 60% growth inhibition. A value of 0 means no net growth occurred over the course of the experiment. A value of -40 indicates 40% of cells at the beginning of the experiment died by the end of the experiment. A value of -100 means all cells are dead at the end of the experiment.
NCI-60 Human Tumor Cell Lines Screen was performed using the standard one-dose NCI protocol, which is described in more detail at https://dtp.cancer.gov/discovery_development/nci-60/default.htm.
Compounds with GIPRCNT values below 10 were considered active. Activity score was based on GIPRCNT using the following formula: […]
Score is 0 for GIPRCNT values of 100 or above, 50 for GIPRCNT values of 0, and 100 for GIPRCNT values of -100.

SMILES	growth
Nc1c(C(=O)Nc2ccccn2)sc2nc3c(cc12)C(=O)CCC3	17.1% (inactive)
COc1ccc2nc(-c3ccc(Cl)cc3)cc(C(=O)N3N=C(c4ccc(N)cc4)CC3c3ccccc3)c2c1 (stereo not given)	39.4% (inactive)
COc1cc(C(=O)N2CCN(c3ccccc3OC)CC2)c(NC(=O)c2cnccn2)cc1OCc1ccccc1	78.4% (inactive)
Cc1cnc(SCc2ccc(Cl)cc2Cl)nc1Nc1ccc(Cl)c(Cl)c1	93.4% (inactive)
O=C1Nc2ccc(Cl)cc2/C1=N/c1nc(-c2ccc(Cl)cc2)cs1	8.24% (active)
Cc1cccc(C)c1Nc1nnc(-c2ccc(F)cc2)o1	98.9% (inactive)
CCOc1ccccc1C(=O)/C=C/c1cc2ccccc2[nH]c1=O	-78.3% (active)
C=CCn1c(SCC(=O)Nc2ccc(C(=O)/C=C/c3ccc(Cl)cc3)cc2)nnc1-c1cc(OC)c(OC)c(OC)c1	63.5% (inactive)
COC(=O)/C=C1\SC(=Nc2cccc(Cl)c2)N(CCc2c[nH]c3ccccc23)C1=O	63.3% (inactive)
O=C(Nc1ccccc1)NS(=O)(=O)c1c[nH]c(=S)[nH]c1=O	104% (inactive)
Cc1nccc2c3ccc(OCc4cn(-c5ccc(Br)cc5)nn4)cc3n(CC(C)C)c12	13.1% (inactive)
CN1CC=C(c2cc(NC(=O)Nc3ccc(Oc4ccnc(NC(=O)C5CC5)c4)c(F)c3)cc(C(F)(F)F)c2)CC1	-43.9% (active)
c1ccc2nc(N3CCOCC3)c(N3CCCCC3)nc2c1	96.8% (inactive)
OCCNc1nc(NCCO)nc(Nc2ccc(C3=NN(c4ccc(Cl)cc4)C(c4ccc(Cl)cc4)C3)cc2)n1 (stereo not given)	78.2% (inactive)
Cc1ccc(SC2c3ccc(C)cc3Oc3nc(N)c(C#N)c(N)c32)cc1 (stereo not given)	63.8% (inactive)
Cc1ccc(C2=N[C@H]3CCC[C@@H]3N(c3ccccc3)C(C(Cl)Cl)=N2)cc1	104% (inactive)
O=[N+]([O-])c1ccc(Oc2ccc(-c3ccccc3)cc2)cc1	88.2% (inactive)
COc1ccc(-c2cc(-c3nnc(SCC(=O)Nc4ccc(C(C)=O)cc4)o3)c3ccccc3n2)cc1	5.12% (active)
COC(=O)/C=C1\SC(=Nc2ccc(F)cc2)N(CCc2c[nH]c3ccccc23)C1=O	99.5% (inactive)
COc1cc(/C=N/Nc2nc(-c3ccc(F)cc3)c(C#N)c(N3CCOCC3)n2)ccc1O	102% (inactive)

SMILES	growth
COc1ccc(C(=O)c2cc(OC)c(OC)c(OC)c2)cc1OC(=O)CCl	-34% (active)
O=C1CCC23OC(C(O)c4ccccc4N12)C1C(Br)=NOC13 (stereo not given)	111% (inactive)
COc1ccc2c(c1)Oc1nc(N)c(C#N)c(N)c1C2Sc1ccc(SC)cc1 (stereo not given)	40.8% (inactive)
Nc1c(C(=O)Nc2ccccn2)sc2nc3c(cc12)CCCCC3	22.2% (inactive)
CSc1cccc(NC(=O)Nc2nc3c(C)cccc3s2)c1	95.6% (inactive)
C=C1C(=O)O[C@H]2[C@H]1CC/C(COC(=O)c1cccnc1N)=C\CC[C@@]1(C)O[C@@H]21	15.3% (inactive)
COc1ccc(C(=S)c2cc(OC)c(OC)c(OC)c2)cc1OC(=O)CCl	-29.7% (active)
CCCn1c(N)c(C(N)=O)sc1=S	111% (inactive)
Cc1cccc(C)c1NCc1nnc(-c2ccc(O)cc2)o1	101% (inactive)
CCc1n(Cc2ccc3ccccc3c2)c2ccccc2[n+]1Cc1ccc2ccccc2c1	38.8% (inactive)
CC1(c2ccccc2Cl)NC(=O)NC1=O (stereo not given)	101% (inactive)
Cc1c(O)c(=O)ccn1-c1nc2ccccc2s1	96.2% (inactive)
COc1cccc(NC(=O)Nc2ccc(Nc3ncnc4[nH]c(C)c(C)c34)cc2)c1	102% (inactive)
COc1cc(C(=O)Nc2cc(OC)c3ccn(C)c3c2)cc2c1C[C@]1(C)CC[C@@H](O)C(C)(C)[C@H]1O2	-34.8% (active)
COc1ccc2nc(-c3ccc(Cl)cc3)cc(-c3nnc(SC/C(=N/O)c4ccccc4)o3)c2c1	25.9% (inactive)
CC1CCCN(CCCCCOc2ccc3oc4ccccc4c(=O)c3c2)C1 (stereo not given)	-59.2% (active)
CCSc1ccc(C2C(Br)C(=O)N2c2cc(OC)c(OC)c(OC)c2)cc1 (stereo not given)	-11.3% (active)
O=c1[nH]c2ccccc2cc1-c1nc2ccc(Cl)cc2[nH]1	42.5% (inactive)
COc1c(O)cc2oc3cc(O[C@@H]4OC(C)[C@@H](O)[C@H](O)C4O)c(CC=C(C)C)c(O)c3c(=O)c2c1CC=C(C)C (stereo not given in full)	91% (inactive)
N#Cc1c(-c2ccc(Cl)cc2)cc(-c2cc3ccccc3o2)nc1SCC(=O)c1ccc(Cl)cc1	100% (inactive)
